Nine molecules from PubChem BioAssay (NCATS) can be followed below.

The nature of experiment [1]: qHTS profiling of the MIPE4 collection as inhibitors of Plasmodium falciparum (3D7) proliferation (AID 743344; call rule not given here;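 further: scaled between DMSO vehicle wells and 0.29 µM artemisinin as full inhibition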). The following applies: P. falciparum 3D7 in erythrocytes, SYBR Green DNA fluorescence, 72 h; at 28.5 µM unless noted. An outline of the steps: (§1)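 Erythrocytes infected with P. falciparum (0.3% parasitemia, 2.5% hematocrit) incubated with compounds 72 h at 37 C, 5% CO2. Lysis with saponin/Triton buffer containing SYBR Green I, overnight at room temperature in the dark; DNA fluorescence (485/535 nm) normalised to 0.29 uM artemisinin and DMSO.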

Experiment [2] is described as follows: qHTS profiling of the MIPE4 collection as inhibitors of Plasmodium falciparum (DD2) proliferation (AID 743345; call rule not given here). The following applies: P. falciparum Dd2 in erythrocytes, SYBR Green DNA, 72 h; at 28.5 µM unless noted. An outline of the steps:
as §1
For orientation: In qHTS, concentration-response curves come from the screen itself.

The nature of experiment [3]: qHTS profiling of the MIPE4 collection as inhibitors of Plasmodium falciparum (HB3) proliferation (AID 743347; call rule not given here;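 further: plate controls were DMSO vehicle wells for no effect and artemisinin wells for full effect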). The following applies: P. falciparum HB3 in erythrocytes, SYBR Green DNA, 72 h; at 28.5 µM unless noted. An outline of the steps:
as §1

Experiment [4] is described as follows: qHTS for Inhibitors of the Functional Ribonucleoprotein Complex (vRNP) of Lassa (LASV) Arenavirus: LASV Primary Screen - GLuc reporter signal (AID 1347082; calls by dose curve; tested in HEK293 reporter line; further: nearly all actives have a fitted effect of over 60% in size; further: potency means the concentration at half of the fitted maximal effect; on activity change, negative = inhibition: on the % scale 0 is the no-effect control and ±100 the full control effect).
Experiment [5] is described as follows: qHTS for Inhibitors of the Functional Ribonucleoprotein Complex (vRNP) of Lassa (LASV) Arenavirus: Viability assay - alamar blue signal for LASV Primary Screen (AID 1347083; calls by dose curve; tested in HEK293 reporter line; further: nearly all actives have a fitted effect of over 80% in size; further: potency means the concentration at half of the fitted maximal effect).
Experiment [6] can be described thus: qHTS for Inhibitors of the Functional Ribonucleoprotein Complex (vRNP) of Lymphocytic Choriomeningitis Arenaviruses (LCMV): Viability assay - alamar blue signal for LCMV Primary Screen (AID 1347085; calls by dose curve; tested in HEK293 reporter line; further: nearly all actives have a fitted effect of over 80% in size; further: potency means the concentration at half of the fitted maximal effect).
Experiment [7] addresses Nucleoprotein (Lymphocytic choriomeningitis virus (strain Armstrong)) (UniProt P09992). Nature of the experiment: qHTS for Inhibitors of the Functional Ribonucleoprotein Complex (vRNP) of Lymphocytic Choriomeningitis Arenaviruses (LCMV): LCMV Primary Screen - GLuc reporter signal (AID 1347086). Further: on the % scale 0 is the no-effect control and ±100 the full control effect; nearly all actives have a fitted effect of over 70% in size.
A short description of experiment [8]: Primary qHTS to identify inhibitors of SARS-CoV-2 cell entry (AID 1645846). Further: nearly all actives have a fitted effect of over 45% in size. The following applies: activity change, negative = inhibition: at 57.1 µM (top of the series) unless noted. An outline of the steps: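 Entry measured by luciferase signal 48 h after adding SARS-CoV-2-S pseudotyped MLV particles to HEK293-ACE2 cells preincubated 1 h with compounds. Normalisation: bald particles and spike particles.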

Experiment [9] can be described thus: Cytotoxicity counterscreen for inhibitors of SARS-CoV-2 cell entry (AID 1645845). Further: on the % scale 0 is the no-effect control and ±100 the full control effect; nearly all actives have a fitted effect of over 50% in size. An outline of the steps: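 HEK293-ACE2 cells (Expi293F stably expressing human ACE2) seeded overnight, then compound for 1 h plus 48 h at 37C. Viability as ATP content by luminescence; normalized to wells with cells and media-only wells.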
The target in experiment [10] is Alpha-galactosidase (Coffea arabica) (UniProt Q42656). Nature of the experiment: Counterscreen for Glucocerebrosidase Inhibitors: qHTS Assay for Coffee Bean alpha-Galactosidase at pH 4.5 (AID 957; active means well fitted curve in the direction sought with a large enough effect; an effect the other way counts as inactive or inconclusive;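 further: plate controls were enzyme alone for no effect and no enzyme for full effect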). The method in brief: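 Green coffee bean enzyme (2 nM final) was incubated with compounds (0.7 nM to 77 uM) and 4-methylumbelliferyl alpha-D-galactopyranoside (80 uM final) in 50 mM citric acid, 0.005% Tween-20, pH 4.5, 20 min at room temperature; AC50 from Hill fits.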
A general note: Counterscreens check selectivity or assay interference.

For experiment [11] the target is unchanged. Nature of the experiment: Counterscreen for Glucocerebrosidase Inhibitors: qHTS Assay for Coffee Bean alpha-Galactosidase at pH 5.9 (AID 998; active means well fitted curve in the direction sought with a large enough effect; an effect the other way counts as inactive or inconclusive;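 further: plate controls were uninhibited enzyme for no effect and no-enzyme basal signal for full effect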). The method in brief:
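Green coffee bean enzyme (2 nM) with 4-methylumbelliferyl alpha-D-galactopyranoside (80 uM) in 50 mM citric acid, 0.005% Tween-20, pH 5.9, 20 min at room temperature; compounds 0.7 nM–77 uM. Stopped at pH 10, fluorescence Ex365/Em440; Hill-fit AC50.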

The nature of experiment [12]: qHTS profiling of the MIPE4 collection as inhibitors of Plasmodium falciparum (DD2) proliferation (Rep 2) (AID 743346; call rule not given here). The following applies: P. falciparum Dd2 in erythrocytes, SYBR Green DNA, 72 h; at 28.5 µM unless noted. The method in brief:
as §1

The nature of experiment [13]: Confirmatory qHTS for VERO E6 Cytotoxicity Assay: Counterscreen for SARS-CoV-2 CPE Assay (AID 1508605). Further: potency means the concentration at half of the fitted maximal effect; nearly all actives have a fitted effect of over 60% in size.
Experiment [14] in a line: Validation screen for inhibitors of Lassa infection (AID 463096). Further: on the % scale 0 is the no-effect control and ±100 the full control effect.
Experiment [15] can be described thus: Inducers of the Endoplasmic Reticulum Stress Response (ERSR) in human glioma: Validation (AID 504836; active means well fitted curve in the direction sought with a large enough effect; an effect the other way counts as inactive or inconclusive; further: 0% is about no effect). An outline of the steps: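 Stably transfected U87-MG glioma cells carrying a GRP78-based luciferase sensor; 16 h compound incubation. Luminescence end-point read 10 min after Bright-Glo addition at room temperature.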

Records with an inconclusive call do not appear. Activity calls are given as the source filed them. Unless noted, the call rests on the fitted dose curve. Square brackets hold non-standard residues; d marks the D form. Peptide text beside a SMILES is read from it. * marks the point of attachment. Nva = CCC[C@H](N)C(=O)O; Cbz = O=C(OCc1ccccc1)*

Sequence of Nucleoprotein (Lymphocytic choriomeningitis virus (strain Armstrong)) (P09992 whole entry, looked up): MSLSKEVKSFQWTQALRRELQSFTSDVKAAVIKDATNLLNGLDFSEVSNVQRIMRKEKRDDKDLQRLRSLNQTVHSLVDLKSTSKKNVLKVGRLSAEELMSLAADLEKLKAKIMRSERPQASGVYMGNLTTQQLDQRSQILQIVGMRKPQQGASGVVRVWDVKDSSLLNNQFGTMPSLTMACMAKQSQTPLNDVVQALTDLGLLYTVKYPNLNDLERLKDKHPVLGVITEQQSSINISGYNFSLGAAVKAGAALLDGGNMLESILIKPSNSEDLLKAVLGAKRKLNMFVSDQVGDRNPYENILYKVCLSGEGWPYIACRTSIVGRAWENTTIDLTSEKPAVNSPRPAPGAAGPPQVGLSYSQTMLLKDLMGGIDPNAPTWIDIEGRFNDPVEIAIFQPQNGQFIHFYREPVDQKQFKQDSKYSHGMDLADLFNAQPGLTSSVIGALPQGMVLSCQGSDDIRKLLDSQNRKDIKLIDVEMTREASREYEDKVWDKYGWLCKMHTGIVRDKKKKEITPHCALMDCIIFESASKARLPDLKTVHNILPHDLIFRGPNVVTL
Sequence of Alpha-galactosidase (Coffea arabica) (Q42656 whole entry, looked up): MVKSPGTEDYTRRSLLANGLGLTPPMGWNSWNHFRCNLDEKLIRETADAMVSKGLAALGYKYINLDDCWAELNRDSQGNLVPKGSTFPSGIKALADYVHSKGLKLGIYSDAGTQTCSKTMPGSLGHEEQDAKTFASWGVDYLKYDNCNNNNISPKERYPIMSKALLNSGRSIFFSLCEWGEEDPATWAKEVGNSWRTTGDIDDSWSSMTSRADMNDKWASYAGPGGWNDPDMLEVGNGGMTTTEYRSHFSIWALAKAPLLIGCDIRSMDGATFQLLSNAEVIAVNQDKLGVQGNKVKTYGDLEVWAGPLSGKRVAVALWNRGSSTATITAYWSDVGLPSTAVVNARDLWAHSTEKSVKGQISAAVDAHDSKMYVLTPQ

For the molecule `CON=C(C(=O)N[C@@H]1C(=O)N2C(C(=O)O)=C(Cn3ccc(=N)n3CCO)CS[C@H]12)c1csc(N)n1`, in experiment [1], the parasite growth, % of DMSO control is 60.9%. For the same molecule, the parasite growth remaining, % of DMSO control (lower = more inhibition) in experiment [2] is 93.5%. In experiment [3], this molecule had a growth, % of control of 99.1%. For the same molecule, the Potency entry in experiment [4], in experiment [5], in experiment [6] and in experiment [7] was “inactive” each time.
On to `COc1ccc(-c2oc3c(CC=C(C)C)c(O)cc(O)c3c(=O)c2O)cc1`, for which the Potency entry in experiment [4] was “inactive”. In addition, the values for the Potency in experiment [5] and in [6] were 38.5 µM (active) and 3.43 µM (active), respectively. Also, the activity change, negative = inhibition in experiment [8] was -9.03%.
`NC[C@H]1O[C@H](O[C@@H]2[C@@H](O)[C@@H](O[C@H]3O[C@H](CO)[C@@H](O)[C@H](N)[C@@H]3O)[C@H](N)C[C@@H]2N)[C@H](O)[C@@H](O)[C@H]1O`: the Potency result in experiment [4], in experiment [5], in [6] and in experiment [9] was “inactive” throughout. In addition, the activity change, negative = inhibition in experiment [8] was -26.9%.
On to `CC[C@@H]1Cc2cc(O)ccc2C2=C1c1ccc(O)cc1C[C@H]2CC`, for which the call in experiment [10] and in experiment [11] was inactive. The Potency result in [4], in experiment [5], in experiment [6] and in [7] was “inactive” in each case.
Take `CC(=O)N[C@H]1[C@@H]([C@H](O)[C@H](O)CO)OC(C(=O)O)=C[C@@H]1N=C(N)N`: the parasite growth, % of DMSO control in [1] came to 96.2%. Also, the parasite growth remaining, % of DMSO control (lower = more inhibition) in [2] stood at 100%. Moreover, in experiment [3], the growth, % of control came to 100%. For the same molecule, the Potency entry in experiment [4], in experiment [5], in [6] and in experiment [7] was “inactive” throughout.
Take `CC(C)OC(=O)[C@H](C)N[P@](=O)(OC[C@H]1O[C@@H](n2ccc(=O)[nH]c2=O)[C@](C)(F)[C@H]1O)Oc1ccccc1`: the parasite growth, % of DMSO control in experiment [1] came out at 62.8%. In addition, in [2], the parasite growth remaining, % of DMSO control (lower = more inhibition) amounted to 95.7%. The parasite growth, % of control (lower = inhibition) in experiment [12] turned out to be 78.3%. This molecule came in with a growth, % of control in experiment [3] of 76.4%. Besides, the Potency entry in experiment [4], in experiment [5], in experiment [6] and in experiment [7] was “inactive” in each case.
`Cc1cc(NC(=O)Nc2ccc3c(ccn3C)c2)sn1`: the result in experiment [10] and in experiment [11] was inactive. Also, the Potency entry in experiment [4], in [5], in experiment [6] and in experiment [7] was “inactive” in each case.
With `CCC[C@@H](C=O)NC(=O)[C@H](CC(C)C)NC(=O)[C@H](CC(C)C)NC(=O)OCc1ccccc1` (Cbz-Leu-Leu-[Nva]-aldehyde), the Potency in experiment [4] is 3.43 µM (active); in experiment [5], 5.44 µM (active); in [6], 12.2 µM (active); in experiment [13], 0.714 µM (active).
Regarding `Clc1nccc2c1ccc1ccccc12`, the molecule was called inactive in experiment [10], in experiment [11] and in [15]. Moreover, the Potency entry in [14], in [4], in [5] and in experiment [6] was “inactive” in each case.
